Measurements taken from PubChem BioAssay (NCI).
This is part of a sample that, as a whole, favours compounds with a hit. Of some 83,000 tested, about 20% had one in any assay.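 Percent growth is the endpoint: 0 to 100 indicates growth inhibition (40 means 60% inhibition), 0 means no net growth, and negative values indicate cell death.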 Unmarked numbers belong to inactive results. Calls of active or inactive are those of the source. Rule for the calls: active = growth percent below 10; inactive = the rest.

How the values were obtained:
Assay in all cases: NCI-60 one-dose screen, 48 h (100 = growth as untreated, 0 = no growth, -100 = all killed)
Details in all cases: 10 µM unless noted
DU-145 prostate = test system: DU-145 prostate
K-562 leukemia = test system: K-562 leukemia
MALME-3M melanoma = test system: MALME-3M melanoma
MDA-MB-231 breast = test system: MDA-MB-231 breast
RXF 393 renal = test system: RXF 393 renal
SF-268 CNS = test system: SF-268 CNS
SF-295 CNS = test system: SF-295 CNS
SF-539 CNS = test system: SF-539 CNS
UACC-257 melanoma = test system: UACC-257 melanoma
M14 melanoma = test system: M14 melanoma
HCT-15 colon = test system: HCT-15 colon
HT29 colon = test system: HT29 colon
SNB-75 CNS = test system: SNB-75 CNS
SNB-19 CNS = test system: SNB-19 CNS
PC-3 prostate = test system: PC-3 prostate
SK-MEL-5 melanoma = test system: SK-MEL-5 melanoma
UACC-62 melanoma = test system: UACC-62 melanoma
LOX IMVI melanoma = test system: LOX IMVI melanoma
SK-MEL-28 melanoma = test system: SK-MEL-28 melanoma
U251 CNS = test system: U251 CNS

COC(=O)c1c2c(c(C)[n+]([O-])c1C)C(=O)C(NCc1cccc(Cl)c1)=CC2=O
growth (DU-145 prostate): 38.3% | growth (K-562 leukemia): 6.86% (active) | growth (MALME-3M melanoma): -96.2% (active) | growth (MDA-MB-231 breast): 3.99% (active) | growth (RXF 393 renal): 34.3% | growth (SF-268 CNS): 16.2% | growth (SF-295 CNS): 42.5% | growth (SF-539 CNS): 4.07% (active) | growth (UACC-257 melanoma): -37.5% (active) | growth (M14 melanoma): 1.44% (active) | growth (HCT-15 colon): 7.55% (active) | growth (HT29 colon): 5.87% (active) | growth (SNB-75 CNS): 127% | growth (SNB-19 CNS): 9.37% (active) | growth (PC-3 prostate): 4.17% (active) | growth (SK-MEL-5 melanoma): -77.7% (active) | growth (UACC-62 melanoma): -42.6% (active) | growth (LOX IMVI melanoma): 11.7% | growth (SK-MEL-28 melanoma): 63%

CCCCCCCCCCCCCCCCCCOc1ccccc1CC(=O)NCC[N+]1(C)CCCCC1
growth (DU-145 prostate): 68.7% | growth (K-562 leukemia): 34.2% | growth (MALME-3M melanoma): 44.9% | growth (MDA-MB-231 breast): 36.6% | growth (RXF 393 renal): 18.4% | growth (SF-268 CNS): 34% | growth (SF-295 CNS): 90.2% | growth (SF-539 CNS): 84% | growth (UACC-257 melanoma): 88.3% | growth (M14 melanoma): 68.3% | growth (HCT-15 colon): 95.7% | growth (HT29 colon): 12.8% | growth (SNB-75 CNS): 61.4% | growth (SNB-19 CNS): 36.7% | growth (PC-3 prostate): 8.74% (active) | growth (SK-MEL-5 melanoma): 82.1% | growth (UACC-62 melanoma): 44.6% | growth (LOX IMVI melanoma): 53.6% | growth (SK-MEL-28 melanoma): 76.2%

CNCc1cccc2c1OCCOCCOCCNS(=O)(=O)c1ccc(cc1)-c1cnc(N)c(n1)C(=O)N2
growth (DU-145 prostate): 21.1% | growth (K-562 leukemia): 9.35% (active) | growth (MALME-3M melanoma): 29.9% | growth (MDA-MB-231 breast): 30.4% | growth (RXF 393 renal): -11.5% (active) | growth (SF-268 CNS): 35.7% | growth (SF-295 CNS): 70.3% | growth (SF-539 CNS): 7.45% (active) | growth (UACC-257 melanoma): 61.3% | growth (M14 melanoma): 26% | growth (HCT-15 colon): 89.8% | growth (HT29 colon): 12.4% | growth (SNB-75 CNS): 65.4% | growth (SNB-19 CNS): 18.2% | growth (PC-3 prostate): 20.1% | growth (SK-MEL-5 melanoma): 77% | growth (UACC-62 melanoma): 23.2% | growth (LOX IMVI melanoma): 2.85% (active) | growth (SK-MEL-28 melanoma): 51%

COc1cccc(-c2cc(-c3cccc(Cl)c3)c(C#N)c(=O)[nH]2)c1
growth (DU-145 prostate): 88% | growth (K-562 leukemia): 31.3% | growth (MALME-3M melanoma): 69.8% | growth (MDA-MB-231 breast): 96.1% | growth (RXF 393 renal): 75% | growth (SF-268 CNS): 79.1% | growth (SF-295 CNS): 74.2% | growth (SF-539 CNS): 74.5% | growth (UACC-257 melanoma): 85.5% | growth (M14 melanoma): 58.3% | growth (HCT-15 colon): 48.6% | growth (HT29 colon): 103% | growth (SNB-75 CNS): 30.8% | growth (SNB-19 CNS): 71.8% | growth (PC-3 prostate): 73.7% | growth (SK-MEL-5 melanoma): 68.6% | growth (UACC-62 melanoma): 42.4% | growth (LOX IMVI melanoma): 75.1% | growth (SK-MEL-28 melanoma): 72.3%

COc1cc2nc3sc(C(=O)Nc4ccc(C(=O)OC(C)C)cc4)c(C(=O)Nc4ccc(Cl)cc4C)n3c(=O)c2cc1OC
growth (DU-145 prostate): 13.2% | growth (K-562 leukemia): 56.4% | growth (MALME-3M melanoma): 43.9% | growth (MDA-MB-231 breast): 86.9% | growth (RXF 393 renal): 83.8% | growth (SF-268 CNS): 64.5% | growth (SF-295 CNS): 42% | growth (SF-539 CNS): 104% | growth (UACC-257 melanoma): 118% | growth (M14 melanoma): 77.7% | growth (HCT-15 colon): 93.7% | growth (HT29 colon): 41.2% | growth (SNB-75 CNS): 48% | growth (SNB-19 CNS): 96.9% | growth (PC-3 prostate): 30.2% | growth (SK-MEL-5 melanoma): 73% | growth (UACC-62 melanoma): 67.6% | growth (LOX IMVI melanoma): 69.7% | growth (SK-MEL-28 melanoma): 101%

NNCCc1ccc(NC(=O)CCCc2ccc(C(=O)Nc3ccccc3N)cc2)cc1
growth (DU-145 prostate): 90.7% | growth (K-562 leukemia): 43.5% | growth (MALME-3M melanoma): 56.9% | growth (MDA-MB-231 breast): 67.5% | growth (RXF 393 renal): 75.2% | growth (SF-268 CNS): 72.3% | growth (SF-295 CNS): 69% | growth (SF-539 CNS): 60.8% | growth (UACC-257 melanoma): 41.4% | growth (M14 melanoma): 72% | growth (HCT-15 colon): 96.8% | growth (HT29 colon): 51.1% | growth (SNB-75 CNS): 68.2% | growth (SNB-19 CNS): 85.5% | growth (PC-3 prostate): 55.1% | growth (SK-MEL-5 melanoma): 57.1% | growth (UACC-62 melanoma): 49.2% | growth (LOX IMVI melanoma): 63.7% | growth (SK-MEL-28 melanoma): 75.6%

Nc1ccc(-c2csc(-n3[nH]c(=O)ccc3=O)n2)cc1
growth (DU-145 prostate): 107% | growth (K-562 leukemia): 103% | growth (MALME-3M melanoma): 101% | growth (MDA-MB-231 breast): 101% | growth (RXF 393 renal): 93.8% | growth (SF-268 CNS): 102% | growth (SF-295 CNS): 102% | growth (SF-539 CNS): 105% | growth (UACC-257 melanoma): 103% | growth (M14 melanoma): 96.2% | growth (HCT-15 colon): 89.1% | growth (HT29 colon): 94.5% | growth (SNB-75 CNS): 99% | growth (SNB-19 CNS): 98.6% | growth (U251 CNS): 100% | growth (PC-3 prostate): 96.2% | growth (UACC-62 melanoma): 101% | growth (LOX IMVI melanoma): 102% | growth (SK-MEL-28 melanoma): 108%

O=C(Nc1ccccc1O)c1ccc(CNC(=O)c2ccsc2Nc2ccnc(C(F)(F)F)c2)cc1
growth (DU-145 prostate): 30.6% | growth (K-562 leukemia): 9.19% (active) | growth (MALME-3M melanoma): 9.89% (active) | growth (MDA-MB-231 breast): 39.1% | growth (RXF 393 renal): 0.801% (active) | growth (SF-268 CNS): 40.2% | growth (SF-295 CNS): 2.43% (active) | growth (SF-539 CNS): 42.4% | growth (UACC-257 melanoma): 6.92% (active) | growth (M14 melanoma): 45.2% | growth (HCT-15 colon): 28% | growth (HT29 colon): 28.7% | growth (SNB-75 CNS): 47.8% | growth (SNB-19 CNS): 52.3% | growth (U251 CNS): 1.39% (active) | growth (PC-3 prostate): 14.5% | growth (UACC-62 melanoma): 9.79% (active) | growth (LOX IMVI melanoma): 34.5% | growth (SK-MEL-28 melanoma): 51.3%
